NOD2 RIPK2 PPI = inhibitors of human NOD2-RIPK2 interaction. CHO BLA complementation NOD2-RIPK2, CCF4 ratio. inhibition, % at 4.98 µM. actives 0.38% (n = 360,000); in the data active means inhibition above about 21%;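 further: 0% = vehicle only and 100% = reference blocker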
TLR4 MyD88 comp = TLR4-MyD88 interaction inhibition in cells | HeLa CL3-4 TLR4/MyD88 BLA complementation, FRET ratio | actives 0.18% (n = 200,000) | inhibition, % at 8.4 µM | AID 861; in the data active means inhibition above about 25%;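 further: 0% = vehicle and 100% = reference inhibitor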
TMEM16A inh = blocks the mouse calcium-activated chloride channel TMEM16A; Q8BHY3; HEK293 TMEM16A/YFP iodide influx fluorescence, ionomycin; normalized B-score (activity score, 25-100; higher = stronger inhibition) at 10 µM; actives 1.2% (n = 310,000);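 active means ratio plate-corrected score three or more library SD toward inhibition, starting fluorescence score within five deviations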;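 further: score derived from kinetic fluorescence span divided by baseline fluorescence per well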
TMEM16A act = mouse TMEM16A channel activation, primary screen; Q8BHY3; HEK293 TMEM16A/YFP-H148Q/I152L, iodide quench fluorescence; active compounds read low; B-score at 10 µM; actives 0.3% (n = 340,000); AID 623877;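 active means fluorescence-ratio B-score plate-corrected deviation score at least 3 library SD below zero, with starting fluorescence score within 5 deviations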;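 further: channel opened by trigger with iodide after compound preincubation; score built on the fluorescence ratio of max minus min over baseline; more negative score means more quench and so TMEM16A activation or potentiation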
GRK2 inh = inhibitors of human GRK2 displacing RNA aptamer; P25098; bead flow cytometry, FAM-aptamer displacement from GRK2; inhibition of aptamer binding, % at 10 µM; actives 0.59% (n = 330,000); AID 488847;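 active means inhibition of aptamer binding above 40%, roughly 3 SD of noise, on plates passing a quality check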;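 further: median bead fluorescence of bound FAM aptamer so fluorescent compounds give negative values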
TLR9-MyD88 block = blocks human TLR9 binding to MyD88; Q9NR96+Q99836; inhibition, % at 4.98 µM; CHO BLA complementation TLR9-MyD88, CCF4 FRET ratio; actives 0.21% (n = 340,000);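 active means inhibition above the mean over all tested compounds plus 3 SD, cut at about 21% in these data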;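 further: 0% = DMSO only wells and 100% = clavulanate BLA inhibitor control wells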
Target sequence (Q99836 whole entry, looked up): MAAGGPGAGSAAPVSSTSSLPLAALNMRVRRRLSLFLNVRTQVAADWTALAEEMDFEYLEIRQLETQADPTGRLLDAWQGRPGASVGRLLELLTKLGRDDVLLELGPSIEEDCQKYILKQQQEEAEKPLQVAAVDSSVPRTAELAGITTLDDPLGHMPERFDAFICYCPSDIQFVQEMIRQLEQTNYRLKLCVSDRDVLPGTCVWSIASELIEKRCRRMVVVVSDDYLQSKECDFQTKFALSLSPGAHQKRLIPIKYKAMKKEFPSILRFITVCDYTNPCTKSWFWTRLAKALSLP
Target sequence (Q9NR96 whole entry, looked up): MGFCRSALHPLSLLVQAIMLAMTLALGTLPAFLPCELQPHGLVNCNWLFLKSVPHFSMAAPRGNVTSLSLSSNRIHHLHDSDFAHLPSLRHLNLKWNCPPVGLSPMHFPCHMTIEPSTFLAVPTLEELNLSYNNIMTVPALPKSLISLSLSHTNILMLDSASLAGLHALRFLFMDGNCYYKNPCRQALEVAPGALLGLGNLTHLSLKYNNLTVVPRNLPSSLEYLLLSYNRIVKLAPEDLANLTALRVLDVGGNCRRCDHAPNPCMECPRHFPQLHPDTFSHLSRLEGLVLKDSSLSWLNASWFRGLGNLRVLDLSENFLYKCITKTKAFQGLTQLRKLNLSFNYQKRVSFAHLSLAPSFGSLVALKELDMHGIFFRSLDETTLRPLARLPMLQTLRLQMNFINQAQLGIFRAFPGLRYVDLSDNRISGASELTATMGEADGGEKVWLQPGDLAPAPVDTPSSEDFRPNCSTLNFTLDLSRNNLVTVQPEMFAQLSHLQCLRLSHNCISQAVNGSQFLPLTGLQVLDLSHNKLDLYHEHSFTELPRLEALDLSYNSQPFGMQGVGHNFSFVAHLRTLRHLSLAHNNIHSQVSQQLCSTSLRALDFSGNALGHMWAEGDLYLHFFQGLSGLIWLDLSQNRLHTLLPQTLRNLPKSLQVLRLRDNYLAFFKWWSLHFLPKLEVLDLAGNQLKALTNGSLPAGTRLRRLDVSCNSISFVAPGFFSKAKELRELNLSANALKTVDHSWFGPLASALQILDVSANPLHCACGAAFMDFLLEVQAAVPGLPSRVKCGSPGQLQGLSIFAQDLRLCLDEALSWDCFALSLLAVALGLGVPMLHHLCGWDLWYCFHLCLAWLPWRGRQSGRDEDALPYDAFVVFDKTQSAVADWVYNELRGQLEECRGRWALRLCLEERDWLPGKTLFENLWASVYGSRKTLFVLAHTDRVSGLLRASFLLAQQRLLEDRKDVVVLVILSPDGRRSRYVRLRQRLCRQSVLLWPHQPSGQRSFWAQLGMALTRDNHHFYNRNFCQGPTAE
GRK2 inh confirm = human GRK2 inhibition confirmation, cherry pick 1; shares compounds with GRK2 inh; bead-bound GRK2, FAM-aptamer displacement, flow cytometry; aptamer displacement, % at 10 µM; actives 4% (n = 2,000);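 active means aptamer displacement above 40%, near three times the noise of non-fluorescent compounds, on plates passing quality checks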;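 further: negative values mostly reflect intrinsic compound fluorescence rather than true enhancement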
FAM quench CP1 = counter-screen for GRK2 aptamer inhibitors: fluorescent aptamer quenchers | Carboxyfluorescein RNA aptamer on beads, flow cytometry quenching; active compounds read low | 2,000 tested, under 10 active | shares compounds with GRK2 inh | fluorescence response (% of DMSO), % at 10 µM;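 active means compounds that quench the bead-bound fluorescent RNA probe, cutting fluorescence to under half of the solvent control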;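 further: counterscreen run without GRK2 so only probe quenching by compound is measured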
TLR9-MyD88 conf = confirmation of human TLR9-MyD88 binding inhibitors; shares compounds with TLR9-MyD88 block; CHO TLR9/MyD88 BLA complementation, CCF4 FRET ratio; inhibition, % at 4.98 µM; actives 51% (n = 680); AID 540250;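 active means mean inhibition across three repeats above about 21% taken from the earlier screen, limit read from the data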;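 further: blue over green emission ratio reports constitutive TLR9 MyD88 association via BLA complementation; 0% = DMSO vehicle wells and 100% = clavulanate BLA inhibitor wells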
BLA counter-1 = beta-lactamase reporter inhibition, counter-screen artifact; CHO-BLA cells, CCF4 FRET ratio, BLA reporter; inhibition, % at 4.98 µM; shares compounds with TLR9-MyD88 block; AID 540251; actives 7% (n = 680);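 active means mean inhibition above a 50% cutoff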;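 further: counterscreen of TLR9-MyD88 hits on CMV-driven BLA in CHO-K1 cells; 0% = DMSO alone and 100% = clavulanate blocking BLA; higher means less blue over green ratio so more BLA blockade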
TLR9 CHO cytotox = counter-screen for TLR9-MyD88 inhibitors: cytotoxicity in CHO cells | luminescence | AID 588336 | actives 39% (n = 680) | shares compounds with TLR9-MyD88 block | inhibition, % at 4.98 µM; in the data active means inhibition above about 11%
TMEM16A reconf = re-confirmation of mouse TMEM16A chloride channel inhibitors; shares compounds with TMEM16A inh; HEK293 TMEM16A/YFP-H148Q, iodide quench fluorescence; ionomycin added to raise cell calcium; inhibition, % at 10 µM; actives 39% (n = 2,300); AID 652189;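 active means mean duplicate percent inhibition, scaled so buffer wells are 0 and the reference blocker 100, over three buffer SD above buffer mean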
HEK293 Ca mobil = calcium mobilization counter-screen hit for TMEM16A inhibitor series; shares compounds with TMEM16A inh; TMEM16A/YFP HEK293, Fluo4 calcium mobilization; calcium response (% of ionomycin), % at 10 µM; actives 2% (n = 2,300); AID 652231;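 active means duplicate-averaged calcium signal over 20% of the ionomycin maximum, relative to buffer baseline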;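 further: each well's signal is peak minus trough fluorescence divided by its pre-addition baseline; 0% = buffer wells and 100% = ionomycin wells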
Parental YFP cnt = counter-screen for TMEM16A inhibitors: effect in parental YFP-HEK293 cells; YFP ratio F(max-min)/F0 at 10 µM; iodide YFP quench, ionomycin; shares compounds with TMEM16A inh; 2,300 tested, under 10 active; AID 652233;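 active means yellow fluorescent protein signal ratio exceeding the buffer control mean by over 5 SD of those controls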;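 further: ratio is mean of duplicate wells from kinetic YFP trace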
ClC-1 rat inh = blocks the rat ClC-1 voltage-dependent chloride channel | ratio percent, % at 10 µM | CHO ClC-1-YFP, iodide influx fluorescence quench; iodide control reads 0, buffer control 100 | 2,300 tested, under 10 active | shares compounds with TMEM16A inh;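 active means duplicate-mean ratio percent above the mean of iodide-only control wells, which defines zero, plus 5 of their SD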;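 further: higher percent means stronger block of ClC-1 iodide influx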
NOD2-RIPK2 conf = NOD2-RIPK2 interaction inhibition confirmed | shares compounds with NOD2 RIPK2 PPI | CHO cells, NOD2-RIPK2 BLA complementation, CCF4 FRET | inhibition, % at 4.98 µM | actives 70% (n = 1,200) | AID 624370;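 active means mean inhibition across replicates above a set limit taken from the earlier primary screen, cut at about 21% in these data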;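 further: 0% = DMSO-only wells and the high end = clavulanate BLA-blocked wells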
BLA counter-2 = hits BLA reporter in NOD2-RIPK2 inhibitor counterscreen; CHO BLA reporter, CCF4 FRET ratio; shares compounds with NOD2 RIPK2 PPI; actives 57% (n = 1,200); inhibition, % at 4.98 µM; AID 624371;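 active means mean inhibition above the low-control mean inhibition plus three low-control SD, cut at about 11% in these data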;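 further: 0% = DMSO only wells and 100% = clavulanate high control wells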
* = called active by the depositor; i = inactive; · = no result shown. Rows were chosen to be rich in hits. Some 2.2% of all compounds tested hit in one or more screens of this group.

SMILES	NOD2 RIPK2 PPI	TLR4 MyD88 comp	TMEM16A inh	TMEM16A act	GRK2 inh	TLR9-MyD88 block	TLR9-MyD88 conf	BLA counter-1	TLR9 CHO cytotox	others
C=C1C(=O)O[C@@H]2C[C@@H](C)[C@@H]3C4OC4C(=O)[C@@]3(C)[C@@H](O)[C@H]12 (stereo not given in full)	55*	·	i	i	2	24*	26*	33	100*	NOD2-RIPK2 conf=52*;BLA counter-2=23*
C=C1C(=O)O[C@@H]2C[C@@H](C)[C@@H]3C=CC(=O)[C@@]3(C)[C@@H](OC(=O)CC(=O)O[C@H]3[C@@H]4C(=C)C(=O)O[C@@H]4C[C@@H](C)[C@@H]4C=CC(=O)[C@]43C)[C@H]12	88*	·	i	i	1	32*	43*	35	99*	NOD2-RIPK2 conf=87*;BLA counter-2=44*
O=C1C(Br)C2CCC1C2C(=O)O (stereo not given)	3	·	·	·	·	-10	·	·	·
CC(C)(C)C(=O)N1Cc2cc(N3CCCCC3)ccc2-n2nncc2C1	-6	·	·	·	·	·	·	·	·
O=C1NC(=S)NC(=O)C1Cc1ccccc1O	8	·	·	i	·	-1	·	·	·
CCOC(=O)c1ccccc1N	-5	·	·	i	3	3	·	·	·
COc1cc(/C=C/c2nc3ccccc3c(=O)n2-c2ccc(O)cc2)ccc1O	10	·	i	i	1	14	·	·	·
Cc1ccc(OCCn2cccc2/C=C2/C(=O)NC(=O)N(Cc3ccco3)C2=O)cc1	-4	·	i	i	2	8	·	·	·	GRK2 inh confirm=4;FAM quench CP1=94
CN(C)c1ccc(/C=C/[N+](=O)[O-])cc1	28*	-5	i	i	6	24*	3	4	-2
CCCCOC(=O)c1ccccc1C(=O)OCCCC	-3	·	·	i	4	25*	5	2	2
Cc1ccccc1OP(=O)(Oc1ccccc1C)N1CCOCC1	1	·	·	·	·	·	·	·	·
CCN1/C(=C/C=C/C2=[N+](CC)c3ccccc3C2(C)C)C(C)(C)c2ccccc21	9	·	·	·	·	-18	·	·	·
O=C(Cc1ccccc1)N1CCN(Cc2ccccc2Cl)CC1	0	·	25*	i	0	-7	·	·	·	TMEM16A reconf=i;HEK293 Ca mobil=i;Parental YFP cnt=-0.98;ClC-1 rat inh=-10
COc1ccc(NC2Oc3cc4c(cc3C(c3cc(OC)c(OC)c(OC)c3)C2C)OCO4)cc1 (stereo not given)	-7	·	·	i	·	5	·	·	·
Cc1c(CCC(=O)N2C[C@H]3C[C@@H](C2)c2cccc(=O)n2C3)c(=O)oc2c(C)c(O)ccc12	-13	·	·	·	·	·	·	·	·
CCCCn1c(O)c(C(C)=NCCN2CCCCC2)c(=O)[nH]c1=O	-5	-10	i	i	0	-5	·	·	·	TMEM16A reconf=i;HEK293 Ca mobil=i;Parental YFP cnt=-0.96;ClC-1 rat inh=1
COc1ccc(OC)c(CC(=O)O)c1	7	3	25*	-4.9*	0	2	·	·	·	TMEM16A reconf=i;HEK293 Ca mobil=i;Parental YFP cnt=-1;ClC-1 rat inh=6
CC1(C)C(C(=O)N2CCN(c3ccc(Cl)cc3)CC2)C1(C)C	-2	·	i	i	2	-2	·	·	·
O=C1NCN(c2ccccc2)C12CCN(C(c1ccnc3ccccc13)c1nnnn1-c1ccc3c(c1)OCCO3)CC2 (stereo not given)	6	·	·	·	·	·	·	·	·
O=c1c2ccccc2[se]n1-c1ccccc1	10	5	i	i	4	27*	19	-1	26*
COc1ccc(-n2c(/C=C/c3ccc(O)c(O)c3)nc3ccccc3c2=O)cc1	19	·	i	i	0	24*	5	6	8
CC1(C)OC(c2ccccc2)=C/C(=C/C=C2C(=O)NC(=O)NC2=O)O1	32*	24	i	i	4	34*	24*	27	-4	NOD2-RIPK2 conf=57*;BLA counter-2=56*
CC[C@H](C)/C=C(C)/C=C/C1=CC2=C(Cl)C(=O)[C@@](C)(OC(C)=O)C(=O)C2=CO1	·	·	i	i	3	-2	·	·	·
O=C1c2cccc3cccc(c23)C(=O)N1/N=C/c1c(O)n(-c2ccccc2)c(=O)[nH]c1=O	-5	-17	i	i	62*	-1	·	·	·	GRK2 inh confirm=8;FAM quench CP1=97
O=C1NC(=O)N(Cc2ccco2)C(=O)/C1=C/C=C/c1ccco1	4	·	i	i	0	3	·	·	·	GRK2 inh confirm=20;FAM quench CP1=95
O=C1NC(=O)N(c2ccc3c(c2)OCO3)C(=O)/C1=C/c1ccsc1	4	4	i	i	7	-2	·	·	·
COc1ccc(CN2CCNCC2)c(OC)c1OC	-1	·	i	i	0	-8	·	·	·	GRK2 inh confirm=-4;FAM quench CP1=101

Source: PubChem BioAssay
